Measured values from PubChem BioAssay (NCATS).
Inconclusive results are not listed. Where a call stands in place of a potency, no number is given. The source made the active and inactive calls. Calls come from the whole dose curve; as a rule, active = well fitted curve in the direction sought with a large enough effect; inconclusive = small, poorly fitted or top-dose-only effect, or another doubt; inactive = no such curve, though single readings can be large; an effect the other way counts as inactive or inconclusive.

Key:
[1] = target: Aldehyde dehydrogenase, mitochondrial (Homo sapiens) (UniProt P05091); experiment: qHTS for Inhibitors of the Aldehyde Dehydrogenase Family (ALDH2) Primary screen (AID 2061308); note: nearly all actives have a fitted effect of over 55% in size
[2] = target: Retinaldehyde dehydrogenase 3 (Homo sapiens) (UniProt P47895); experiment: qHTS for Inhibitors of the Aldehyde Dehydrogenase Family (ALDH1A3) Primary screen (AID 2061315)

| Structure (SMILES) | Potency [1] | Potency [2] |
| --- | --- | --- |
| COc1ccnc(NC(=S)N2CCN(c3cccc(C(F)(F)F)n3)CC2)c1 | inactive | inactive |
| Cc1cc(C)nc(NC(=S)N2CCN(c3ccc4ccccc4n3)CC2)c1 | inactive | inactive |
| CC1=C(C(=O)NC2CCCCC2)C(c2ccccc2Br)N=C(Nc2nc3ccccc3o2)N1 (stereo unspecified) | inactive | inactive |
| Cc1ccc(S(=O)(=O)Nc2ccc(OC(F)(F)F)cc2C(=O)Nc2nc(-c3ccccc3)cs2)cc1 | inactive | inactive |
| NC(=O)C1CCN(c2nc(-c3ccccc3F)cs2)CC1 | inactive | inactive |
| CCOc1ccc(CCNC(=O)c2cccc(C(=O)c3ccccc3)c2)cc1OCC | inactive | inactive |
| Cc1cccc(CNc2ccnc(-c3ccc(C(F)(F)F)cc3)n2)c1 | inactive | inactive |
| CNc1oc(-c2ccccc2-c2ccccc2)nc1C#N | inactive | inactive |
| Clc1ccc2ncc(-c3cccc(NC4CCNCC4)n3)n2c1 | inactive | inactive |
| CCN1CCN(Cc2ccc(C(=O)Nc3ccc(C)c(Oc4ccc5c(c4)CC(=O)N5)c3)cc2C(F)(F)F)CC1 | inactive | inactive |
| COc1cccc(CN(C)c2ccc([S+](=O)([O-])Nc3nccs3)cc2)c1O | inactive | inactive |
| O=S(=O)(c1ccccc1)N1CCN(S(=O)(=O)c2ccc3c(c2)OCCO3)CC1 | inactive | inactive |
| COc1cc(C2Nc3ccccc3C(=O)N2Cc2ccccc2)ccc1OCc1ccc(NC(C)=O)cc1 (stereo unspecified) | inactive | inactive |
| Fc1cnc(-c2ccccc2C(F)F)nc1NCc1ccc(-c2ccn[nH]2)cc1 | inactive | inactive |
| N[C@H]1CCN(c2cnc3c(O)ccc(C(=O)O)c3c2)C1 | inactive | inactive |
| CCCn1c(C)nc2c(NC3CCN(Cc4ccccc4)CC3)nc(C)nc21 | inactive | inactive |
| NCCCCNc1ncnc2ccc(-c3ccc4c(c3)OCO4)cc12 | inactive | inactive |
| O=C(CN1C(=O)N/C(=C\c2cccn2-c2cccc(C(=O)O)c2)C1=O)Nc1cccc(Cl)c1 | inactive | inactive |
| COc1ccc(Cn2ncc3c4sc(C)cc4n(C)c3c2=O)cc1 | inactive | inactive |
| Cc1ccc(OCCn2c(CCNC(=O)c3ccncc3)nc3ccccc32)cc1 | inactive | inactive |
| Oc1ccc(COC2CCCC2)c2cccnc12 | inactive | inactive |
| NNC(=O)C(C(=O)OCc1ccccc1)c1ccccc1 (stereo unspecified) | inactive | inactive |

| Structure (SMILES) | Potency [1] | Potency [2] |
| --- | --- | --- |
| CCCn1c(-c2ccc(F)cc2)nc2c(NCCCN(C)C)nc(C)nc21 | inactive | inactive |
| N#CN1CCC(NC(=O)c2cccc(C(F)(F)F)c2)CC1 | inactive | inactive |
| CC(C)(C)OC(=O)Cc1nnc(C(C(=O)OCc2ccccc2)c2ccccc2)s1 (stereo unspecified) | inactive | inactive |
| Cc1cn([C@H]2C[C@H](N[S+](=O)([O-])Cc3cccc(Cl)c3)[C@@H](CO)O2)c(=O)[nH]c1=O | inactive | inactive |
| CCN1CCC[C@@H]1CNC(=O)c1ccc2c(c1)NC(=O)/C(=C/c1ccccc1F)S2 | inactive | inactive |
| COc1cccc(S(=O)(=O)N2CCN(S(=O)(=O)c3ccc4c(c3)OCCO4)CC2)c1 | inactive | inactive |
| Cc1ccc(-c2ccnn(CC(=O)N(C)C(C)c3ccco3)c2=O)cc1 (stereo unspecified) | inactive | inactive |
| CC(=O)Nc1ccc(S(=O)(=O)N2CCCN(S(=O)(=O)c3ccc4c(c3)OCCO4)CC2)cc1 | inactive | inactive |
| CCCCNC(=O)c1ccc2c(c1)ncn2-c1cccc(C)c1 | inactive | inactive |
| CCOC(=O)c1ccc(NC(=O)CN2CCCCC2)cc1 | inactive | inactive |
| O=C(Cn1nc(-c2ccc(C(F)(F)F)cc2)ccc1=O)NCCc1ccccc1 | inactive | inactive |
| O=C(CNC(=O)c1ccccc1)OC(CCc1ccccc1)C(=O)Nc1cc(C(F)(F)F)ccc1Cl (stereo unspecified) | inactive | inactive |
| S=C(NCCCN(Cc1ccc(Cl)c(Cl)c1)c1ccc(Br)cn1)NCCc1cnc[nH]1 | inactive | inactive |
| CN(C)CCCN1CCCN(C(=O)c2cccc(-c3cc(O)c4ncccc4c3)c2)C1 | inactive | inactive |
| C=C1C(=O)OC2CC3(C)C(O)C(=O)C=C(C)C3CC12 (stereo unspecified) | inactive | inactive |
| Cn1nnnc1Sc1ncnc2scc(-c3cccc(C#N)c3)c12 | inactive | inactive |
| O=S(=O)(Nc1ccccc1F)c1ccc(O)c2ncccc12 | inactive | inactive |
| CC1=C(C(=O)Nc2nc3ccccc3s2)C2(CCCC2)N=C(Nc2nc3ccccc3o2)N1 | inactive | inactive |
| Cc1ccc(NS(=O)(=O)c2cc3c(cc2Cl)CCC(=O)N3)cc1Cl | inactive | inactive |
| Cc1ccc(S(=O)(=O)Nc2ccccc2CNc2nc(-c3ccccc3)cs2)cc1 | inactive | inactive |
| COc1cccc(C2=Nn3c(nnc3-c3cc(OC)ccc3OC)SC2)c1 | inactive | inactive |
| O=C1CCc2cc(S(=O)(=O)Nc3cccc(Oc4ccccc4)c3)ccc2N1 | inactive | inactive |

| Structure (SMILES) | Potency [1] | Potency [2] |
| --- | --- | --- |
| O=C(Nc1ccc(-c2nc3ccccc3[nH]2)cc1)c1ccc(Cl)c(Cl)c1 | inactive | inactive |
| COc1ccc(C2Nc3ccccc3C(=O)N2Cc2cccc(Cl)c2)cc1COc1ccc(NC(C)=O)cc1 (stereo unspecified) | inactive | inactive |
| COc1cccc(NC(=S)N2CCN(c3ccccc3C(F)(F)F)CC2)n1 | inactive | inactive |
| Cc1ccc(-c2ccc(=O)n(CC(=O)N(C)C3CCCCCC3)n2)cc1 | inactive | inactive |
| CC1=C(C(=O)Nc2ccon2)C(c2ccccc2Br)N=C(Nc2nc3ccccc3o2)N1 (stereo unspecified) | inactive | inactive |
| N#Cc1nc(Nc2cccc(-c3ccccc3)c2)nc(NC2CCCC2)n1 | inactive | inactive |
| O=[S+]([O-])(Nc1ccccc1)c1ccc(NCc2ccc(Cl)cc2O)cc1 | inactive | inactive |
| O=C(Cc1nnc(CNC(=O)c2ccccc2)s1)Nc1ccc(C(F)(F)F)cc1Cl | inactive | inactive |
| Oc1c(CN2CCCCC2)cc(COCc2ccccc2)c2cccnc12 | inactive | inactive |
| COc1ccc(-c2cnc(-c3cccc4c3-c3ccccc3C4=O)o2)cc1 | inactive | inactive |
| COc1cc(O)c(C(CC(=O)N2CCC(C)CC2)c2ccc(C)cc2)c(OC)c1 (stereo unspecified) | inactive | inactive |
| CN(Cc1ccccc1)C(=O)C1CCN(Cc2cccc3ccccc23)CC1 | inactive | inactive |
| O=C(Nc1ccc(-c2nc3ccccc3[nH]2)cc1)Nc1ccc2c(c1)OCCO2 | inactive | inactive |
| Cc1ccc(S(=O)(=O)Nc2cc(Br)ccc2C(=O)Nc2nc(-c3ccccc3)cs2)cc1 | inactive | inactive |
| O=S1(=O)N=C(OCc2ccccc2)c2ccccc21 | inactive | inactive |
| Fc1cccc(-c2ccc(Nc3nc(-c4ccncc4)nc4ccccc34)cc2F)c1 | inactive | inactive |
| CCN1CCCC1Cn1c(-c2ccccc2)nc2c(NCc3ccccc3)nc(C)nc21 (stereo unspecified) | inactive | inactive |
| COc1ccc(C2=Nn3c(nnc3-c3ccccc3C(F)(F)F)SC2)cc1OC | inactive | inactive |
| NC(N)=NCCC[C@H](NC(=O)CNC(=O)c1ccccc1)C(=O)Nc1cc(C(F)(F)F)ccc1Cl | inactive | inactive |
| O=C(Nc1ccc([S+](=O)([O-])Nc2nccs2)cc1)c1ccn[nH]1 | inactive | inactive |
| O=C(O)c1ccc(O)c2ncc(N3CCC(N4CCOCC4)C3)cc12 (stereo unspecified) | inactive | inactive |
| O=C1CCc2cc(Cl)c(S(=O)(=O)Nc3ccc(Cl)c(Cl)c3)cc2N1 | inactive | inactive |

| Structure (SMILES) | Potency [1] | Potency [2] |
| --- | --- | --- |
| CC(=O)c1ccccc1-c1ncc(C)c(NCC2CCN(c3cccnc3)CC2)n1 | inactive | inactive |
| Fc1cccc(CNc2ncnc3ccc(-c4ccccc4Cl)cc23)c1 | inactive | inactive |
| O=C(Nc1cc(C(F)(F)F)ccc1Cl)C(O)Cc1ccccc1 (stereo unspecified) | inactive | inactive |
| COc1c2cc(c(O)c1OC)CCCCC(O)CCc1ccc(O)c-2c1 (stereo unspecified) | inactive | inactive |
| COc1cccc(Nc2nn3c(=O)c4ccccc4nc3s2)c1 | inactive | inactive |
| COc1cccc(-c2csc(N3CCC(C(N)=O)CC3)n2)c1 | inactive | inactive |
| O=C(CNC(=O)c1ccc2cc[nH]c2c1)OC(C(=O)Nc1cc(C(F)(F)F)ccc1Cl)c1ccccc1 (stereo unspecified) | inactive | inactive |
| O=S(=O)(c1ccc2c(c1)OCCO2)N1CCN(S(=O)(=O)c2c(F)cccc2F)CC1 | inactive | inactive |
| Cc1ccc(CN(C)c2ncnc3ccc(-c4ccc(C(=O)O)o4)cc23)o1 | inactive | inactive |
| CCCN(Cc1cccs1)c1ncnc2ccc(-c3ccc4c(c3)OCO4)cc12 | inactive | inactive |
| O=C(O)c1ccc(-c2nn3c(=O)cc(N4CCNCC4)nc3s2)cc1 | inactive | inactive |
| CCCCNc1nc(C)nc2c1nc(-c1ccccc1)n2CCCN1CCCCC1C (stereo unspecified) | inactive | inactive |
| CC1=CC2/C=C(\C)CCC(O)C(=O)C(O)CC(=O)C23C(=O)NC(CC(C)C)C3C1C (stereo unspecified) | inactive | inactive |
| COc1ccccc1-c1csc(N2CCC(C(N)=O)CC2)n1 | inactive | inactive |
| COc1ccc(C2c3c(ncn(CCN4CCOCC4)c3=N)Oc3ccc4ccccc4c32)cc1 (stereo unspecified) | inactive | inactive |
| COc1cnc(-c2ccccc2C(C)C)nc1NCc1ccc(-c2cccnc2)cc1 | inactive | inactive |
| c1coc(-c2ccc3ncnc(NCc4cccs4)c3c2)c1 | inactive | inactive |
| CC(C)Oc1ccc(-c2ccc(=O)n(CC(=O)NCCc3ccccc3)n2)cc1 | inactive | inactive |
| Cc1cc(C)n2ncc(C(=O)Nc3ccc(C#N)cc3)c2n1 | inactive | inactive |
| Oc1ccc(CCc2c(F)cccc2F)c2cccnc12 | inactive | inactive |
| O=C(CSc1nnc(-c2cccc([S+](=O)([O-])N3CCCC3)c2)n1-c1ccccc1)Nc1cccc(F)c1 | inactive | inactive |
| CCCn1c(C)nc2c(NCCN3CCCCC3)nc(C)nc21 | inactive | inactive |
